GPR32 ag = activates human resolvin D1 receptor GPR32 | O75388 | CHO-K1 GPR32 beta-arrestin PathHunter luminescence, 90 min; zero percent set by DMSO-only wells | activation, % at 76.9 µM | actives 2.5% (n = 48,000) | AID 1346428;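 active = activation of at least 60% and not above a set upper limit, about 1 call in 100 departs from these limits; inconclusive = activation of 40% to 60%, or above that upper limit; inactive = activation under 40%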; also: 0% is about no effect
Target sequence (O75388 whole entry, looked up): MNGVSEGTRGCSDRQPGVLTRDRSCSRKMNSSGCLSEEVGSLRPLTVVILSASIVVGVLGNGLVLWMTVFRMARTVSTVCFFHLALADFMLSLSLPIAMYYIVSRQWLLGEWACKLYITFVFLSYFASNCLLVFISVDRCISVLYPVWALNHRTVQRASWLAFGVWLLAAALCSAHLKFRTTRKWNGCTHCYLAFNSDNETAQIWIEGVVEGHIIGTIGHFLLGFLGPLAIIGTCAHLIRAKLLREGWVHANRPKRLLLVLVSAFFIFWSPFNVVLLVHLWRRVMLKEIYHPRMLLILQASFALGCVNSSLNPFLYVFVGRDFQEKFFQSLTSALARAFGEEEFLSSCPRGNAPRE
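Agonism was scored by beta-Gal fragment complementation (chemiluminescent read, 1 h detection at ambient temperature) reporting beta-arrestin binding to GPR32 in engineered CHO-K1 cells. Compound treatment lasted 90 min at 37 C, normalized to a DMSO basal control.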
HTT-AS act = HTT-AS promoter activation; actives 0.24% (n = 48,000); AID 1508624; Potency, µM (top dose mostly 57.5 µM), for the others: at the top dose activity change, positive = activation, usual class: activators; HEK293 HTT-AS promoter firefly luciferase reporter, 24 h; response scale: percent change from vehicle, -100% = no light; also: potency is read from the fitted curve at half-maximal effect; nearly all actives have a fitted effect of over 55% in size
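HEK293 luciferase promoter-reporter cells (2,500/well) plated 24 h, then compounds added at up to 57.5 uM final for 24 h at 37 °C. Firefly luminescence by Dual-Glo, normalized to vehicle (0%) and zero RLU (-100%).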
HTT promoter inh = inhibits huntingtin promoter activity. Potency, µM (series often up to 57.5 µM), without a hit: at the highest dose activity change, negative = inhibition, usual class: inhibitors. actives 0.93% (n = 48,000). HEK293 HTT promoter firefly luciferase reporter, 24 h. AID 1508623; also: potency is read from the fitted curve at half-maximal effect; nearly all actives have a fitted effect of over 50% in size
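HEK293 luciferase promoter-reporter cells (2,500/well) plated 24 h, then compounds added at up to 57.5 uM final for 24 h at 37 °C. Firefly luminescence by Dual-Glo, normalized to vehicle (0%) and zero RLU (-100%).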
Numbers without * were called inactive; ? = inconclusive; · = no result given; [ ] = remark or other dose. Rows were chosen to be rich in hits. Some 3.7% of all compounds tested hit in one or more screens of this group. Unless noted, calls follow the shape of the dose curve; as a rule, active = well fitted curve in the direction sought with a large enough effect; inconclusive = small, poorly fitted or top-dose-only effect, or another doubt; inactive = no such curve, though single readings can be large; an effect the other way counts as inactive or inconclusive.

SMILES	GPR32 ag	HTT-AS act	HTT promoter inh
Cc1nc(-c2ccc(Cl)cc2)oc1COC(C)(C)C(=O)O	13.2	-9.2%	-0.9%
COc1ccc(OC)c(-c2cc(C(=O)Nc3cnn(Cc4ccc(Cl)cc4Cl)c3)no2)c1	90.6*	·	·
Cc1ccc(NC(=O)c2c(NC(=O)c3ccco3)sc3c2CCC(C(C)(C)C)C3)c(C)c1 (configuration not stated)	10.7	-5.3%	-20.0%[11.5 µM]
CC(C)(C)C(=O)Oc1ccc2c(c1)nc(NC(=O)c1cccc([N+](=O)[O-])c1)n2CCCO	·	-0.7%	-3.1%
CN(C)c1ccc(C2Nc3ccc4ccccc4c3C3=C2C(=O)CC(C)(C)C3)cc1Br (configuration not stated)	·	-15.5%	-12.5%
CCn1c2c(c(=O)n3ncc(C(=O)N4CCN(c5ccc(C(C)=O)cc5)CC4)c13)CN(Cc1ccc(OC)cc1)CC2	4.2	-47.9%	?
CC1=C(C(=O)OC2CCCC2)C(c2ccccc2C(F)(F)F)CC(=O)N1 (configuration not stated)	95.9*	-33.0%	?
CCCC(=O)N(c1ccc2oc(C)c(C(C)=O)c2c1)S(=O)(=O)c1ccc(CC)cc1	3.4	-54.4%	5.01µM*
CCOc1ccc(-c2cc(C(=O)N3CCN(c4cccc(C)c4)C(C)C3)c3ccccc3n2)cc1 (configuration not stated)	-16.4	0.0%	-17.6%
O=c1cc(CSc2n[nH]c(-c3ccccc3)n2)[nH]c2ccccc12	93.0*	-38.1%	?
COCCCNC(=O)c1sc2nc(C)c(C(=O)Nc3ccc(C)cc3C)c(-c3ccc(Br)cc3)c2c1N	-1.4	-17.7%	?
O=C(C=Cc1cccc(S(=O)(=O)Nc2ccccc2)c1)NO	·	?	144.1%[116 µM]
C[C@@H](Cc1cc2c(c(C(N)=O)c1)N(CCCO)CC2)NCCOc1ccccc1OCC(F)(F)F	·	-17.3%	-11.4%
COc1ccc2c(c1)CCc1c(C(=O)Nc3cnn(Cc4ccc(Cl)cc4Cl)c3)noc1-2	-20.4	-4.1%	-11.5%
CC(C)ON([C@@H](C(=O)NO)C(C)C)S(=O)(=O)c1ccc(-c2ccccc2)cc1	-9.0	·	·
COc1ccc(CCNC(=O)C(=O)NCC(c2cccs2)S(=O)(=O)c2ccc(F)cc2)cc1 (configuration not stated)	85.1*	-37.5%	?
COc1ccc(NC(=O)CSc2ccc(-c3cccs3)nn2)cc1	112.0*	-1.0%	9.5%
CCc1ccc(NC(=O)CC2C(=O)N(c3cccc(C)c3)C(=O)N2Cc2cccs2)cc1 (configuration not stated)	-14.0	·	·
COc1ccc(C(=O)NCC(c2cccs2)S(=O)(=O)c2cccs2)cc1 (configuration not stated)	83.0*	-24.3%	-10.1%
Cc1nc2c(c(C)nn2-c2ccccc2)c(C)c1CCC(=O)Nc1ccc(F)cc1	15.1	-25.6%	-16.1%
Cn1ccc2c(OCC(=O)Nc3ccc([N+](=O)[O-])cc3)cccc2c1=O	2.0	-33.5%	-33.2%
CCN(CC)S(=O)(=O)c1ccc2c(c1)N(CC(=O)NCCCN1CCN(c3cc(Cl)ccc3C)CC1)C(=O)CO2	77.6*	-34.4%	-30.0%
CCOc1ccc(NC(=O)c2ccc3c(c2)CCN3S(=O)(=O)c2ccc(Cl)cc2)cc1	0.4	-0.9%	?
O=C(Nc1cc(Cl)cc(Cl)c1)c1ccc(F)c(S(=O)(=O)N2CCc3ccccc32)c1	-5.8	-29.0%	?
CO[C@H]1C(=O)[C@]2(C)[C@@H](OC)C[C@H]3OC[C@@]3(OC(C)=O)[C@H]2[C@H](OC(=O)c2ccccc2)[C@]2(O)C[C@H](OC(=O)[C@H](O)[C@@H](NC(=O)OC(C)(C)C)c3ccccc3)C(C)=C1C2(C)C	·	-33.9%	-15.8%
SMILES	GPR32 ag	HTT-AS act	HTT promoter inh
CC(=O)NCC(=O)N1[C@H]2CC[C@H]1c1cc(Nc3ncc(C(F)(F)F)c(NC4CCC4)n3)ccc12	·	-38.8%	?
CC(=O)c1ccc(NC(=O)C2Cc3ccccc3N2C(=O)c2ccccc2)cc1 (configuration not stated)	-8.8	3.5%	-12.9%
CCc1ccc(NC(=O)c2ccc(Cn3nc(N4CCN(c5ccccc5)CC4)ccc3=O)o2)cc1	0.3	-32.3%	?
CC(=O)Nc1ccc(C(=O)Nc2ccccc2N)cc1	·	·	161.3%
Cc1ccc(Sc2c(C)nn(C(=O)c3ccc(Br)cc3)c2C)cc1	39.6	-20.7%	-20.2%
CCc1ccc(C(=O)Nc2cc(CN3CCN(C)CC3)cc(C(F)(F)F)c2)cc1C#Cc1cnc2ccnn2c1	·	-30.0%	-21.7%
CCCCn1c(=N)c(S(=O)(=O)c2ccc(Cl)cc2)cc2c(=O)n3cccc(C)c3nc21	-7.6	1.0%	-2.8%
COc1cccc(CNC(=O)CN(c2ccc(C(C)C)cc2)S(=O)(=O)c2c(C)n[nH]c2C)c1	70.8*	-21.3%	-5.4%
Cc1ccc(Cc2nc3ccccc3nc2SCC(=O)N2CCCCC2C)cc1 (configuration not stated)	-15.9	-44.4%	28.2µM*
Cc1ccccc1-c1nnc(C2CCN(S(=O)(=O)c3ccc(Cl)cc3)CC2)o1	-5.7	-53.8%	15.8µM*
CC(=O)O[C@H]1C[C@@H]2CC[C@H]3[C@H]4C[C@H]([N+]5(C)CCCCC5)[C@@H](OC(C)=O)[C@@]4(C)CC[C@@H]3[C@@]2(C)C[C@H]1N1CCCCC1	·	-10.3%	-2.9%
Cc1cc2nc(-c3cccc(NC(=O)COc4ccc(C(C)C)cc4)c3)oc2cc1C	-6.2	1µM*	74.3%
COc1ccc(S(=O)(=O)N(CC(=O)NCc2ccccc2)c2ccc(C)cc2)cc1OC	31.2	-5.2%	62.0%
COc1ccccc1N1CCN(C(=O)c2cc3c(=O)oc4ccccc4c3s2)CC1	-3.0	-8.9%	0.3%
COc1ccc(-c2nc(C)c(CCNC(=O)Cc3ccc(F)cc3)s2)cc1OC	10.9	-7.5%	-17.5%
O=C(CN1CCN(Cc2ccccc2F)C1=O)NCc1ccccc1	12.8	-10.6%	0.1%
Cc1ccc(C)c(NC(=O)Nc2cccc(-c3cn4cccnc4n3)c2)c1	79.7*	-0.8%	-3.1%
COc1ccc(N2CCN(C(=O)c3ccc(NC(=O)c4nsc5ccccc45)cc3)CC2)cc1	-21.7	?	?
Cc1ccccc1Cn1c(C(=O)O)c(CNCc2cccc(F)c2)c2ccccc21	-13.7	-14.6%	-1.8%
O=C(CCC1CCN(Cc2ccccc2)CC1)c1ccc2c(c1)NCCCC2	81.2*	-24.4%	-18.1%
COc1ccccc1N(CC(=O)NCCSCc1ccccc1Cl)S(C)(=O)=O	21.1	-29.1%	?
Cn1ccc2c(OCC(=O)Nc3ccc(OC(F)(F)F)cc3)cccc2c1=O	35.6	-76.3%	20µM*
O=C(CCc1nnc2n(Cc3ccccc3Cl)c(=O)c3ccccc3n12)Nc1ccccc1	6.0	-2.4%	-3.7%
CC(C)(C(=O)NCC(F)(F)C(F)(F)F)C(=O)N[C@@H]1C(=O)Nc2ccccc2-c2ccccc21	·	-37.0%	?
CCOc1ccccc1C(=O)Nc1cc2c(cc1N1CCCCC1)n(C)c(=O)n2C	69.7*	·	·
OC1(c2ccc(Cl)c(C(F)(F)F)c2)CCN(CCCC(c2ccc(F)cc2)c2ccc(F)cc2)CC1	64.5*	-91.5%	?
